# Test results from the supplement of paper PMC4237247.
# Test system: HeLa
# Assay: percent cells in G2/M phase; higher = more G2/M arrest
# Details: 10 µM; 20 h; hit class: G1-phase inhibitor
# Protocol: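 HTS of 79,827 drug-like compounds at 10 uM. HeLa cells in 384-well plates were treated for 20 h, fixed, stained with Vybrant DyeCycle Green and scanned on an Acumen eX3 cytometer to give per-well cell cycle profiles (% cells in each phase). The plate Z' was 0.51. Only hits are listed: G1 hits >4 SD and S hits >5 SD from the mean.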
row,SMILES,percent cells in G2/M phase
1,CC(C)(C)c1cc(C=C(C#N)C#N)cc(C(C)(C)C)c1O,12.3%
2,C[C@@]12C(=O)OC(=O)[C@]1(C)[C@H]1CC[C@@H]2O1,12%
3,CNC1CC2OC(C)(C1OC)n1c3ccccc3c3c4c(c5c6ccccc6n2c5c31)C(=O)NC4 (centres undefined),3.24%
4,C/C=C(/C)C(=O)O[C@H]1C(C)=C2[C@H]([C@@H]1OC(=O)CCCCCCC)[C@@](C)(OC(C)=O)C[C@H](OC(=O)CCC)[C@@]1(O)[C@H]2OC(=O)[C@@]1(C)O,9.52%
5,C[C@@H]1O[C@@H](O[C@H]2C[C@@H](O)[C@]3(CO)[C@H]4[C@H](O)C[C@]5(C)[C@@H](C6=CC(=O)OC6)CC[C@]5(O)[C@@H]4CC[C@]3(O)C2)[C@H](O)[C@H](O)[C@H]1O,12.2%
6,CNc1ccc2oc(C[C@H]3O[C@@]4(CC[C@H]3C)O[C@H]([C@H](C)C(=O)c3ccc[nH]3)[C@H](C)C[C@H]4C)nc2c1C(=O)O,5.98%
7,C/C(=C\c1ccc(Cl)cc1)[N+](=O)[O-],2.17%
8,O=[N+]([O-])c1ccc(NCCO)c2ncccc12,23.7%
9,C[C@@H]1C[C@@H]([C@H](O)CC2CC(=O)NC(=O)C2)C(=O)[C@@H](C)C1 [Cycloheximide],11.8%
